Compound activity as filed in PubChem BioAssay.
This is a sample that favours compounds with a hit; in the whole collection about 4.7% have one here.
D1 antag: human D1 dopamine receptor antagonism; HEK293 TREx D1 cells, calcium flux, dopamine EC80; stronger effect = lower value; activity change, negative = inhibition, % at 10 µM; 360,000 tested, 3.2% active; AID 504652; in the data active = activity change below about -30%; note: % is set by controls: 0 for no effect and ±100 for the full control effect
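After overnight tetracycline induction at 30 C, force-coupled D1 HEK293 cells took up a no-wash calcium dye at room temperature. Compounds were added and monitored 180 s, and the response to EC80 dopamine was then recorded.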
TRHR enhancer: allosteric enhancers of human TRH receptor; enhancement, % at 2 µM; 360,000 tested, 0.66% active; AID 493056; P34981; TRHR cells, fluo-8 calcium fluorescence, EC20 TRH enhancement; in the data active = enhancement above about 30%; note: 0% is about no effect
Target sequence (P34981 whole entry, looked up): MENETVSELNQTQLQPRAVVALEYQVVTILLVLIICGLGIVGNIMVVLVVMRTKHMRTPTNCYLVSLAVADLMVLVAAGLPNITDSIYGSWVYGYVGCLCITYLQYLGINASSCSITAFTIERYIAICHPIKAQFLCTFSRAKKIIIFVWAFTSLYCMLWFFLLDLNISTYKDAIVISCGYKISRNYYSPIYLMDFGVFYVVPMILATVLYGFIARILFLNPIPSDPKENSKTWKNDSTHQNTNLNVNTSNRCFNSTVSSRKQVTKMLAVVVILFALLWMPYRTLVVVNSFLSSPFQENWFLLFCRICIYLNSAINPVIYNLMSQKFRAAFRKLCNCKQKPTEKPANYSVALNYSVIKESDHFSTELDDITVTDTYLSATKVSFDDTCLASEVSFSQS
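TRHR-expressing cells loaded with fluo-8 calcium dye were read kinetically (ex 480/em 530) during compound addition, then stimulated with an EC20 of TRH (10 nM final). Enhancement of the Gq-mediated intracellular calcium response was scored.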
D1 agonist: agonists of human D1 dopamine receptor; HEK293 T-REx D1 cells, calcium flux, agonist mode; activation, % at 2 µM; 360,000 tested, 1% active; AID 504660; note: 0% is about no effect
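Tetracycline-induced HEK293 TREx D1 cells, force-coupled to calcium signalling, were dye-loaded with a no-wash calcium kit. Compound was pin-added after a 10 s baseline. Fluorescence was read kinetically at 1 cycle/s for 180 s, with calcium rises flagged as agonism.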
TRHR agonist: activates the human TRH receptor | P34981 | TRHR cells, calcium flux fluo-8, FDSS agonist mode | activation, % at 2 µM | 360,000 tested, 0.18% active; note: 0% is about no effect
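Fluo-8-loaded TRHR cells; 10 s baseline, compound added, kinetic Ca2+ fluorescence read 1/s, agonist mode.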
D1 potentiator: human D1 dopamine receptor positive modulation; P21728; HEK293 TREx D1 cells, calcium flux, dopamine EC20 potentiation; potentiation, % at 10 µM; 360,000 tested, 0.036% active; in the data active = potentiation above about 30%; note: 0% is about no effect
* marks the source's active call; other numbers are inactive results. Cut-off read from the data, not from the text of the source, unless noted: active = activation above about 30%; inactive = the rest.

Results for CCOc1cc(C(=O)NCCC(=O)N2CCC3(CC2)NCCc2[nH]cnc23)cc(OCC)c1OCC ?
D1 antag: -10; TRHR enhancer: -7; D1 agonist: 2; TRHR agonist: 1; D1 potentiator: -6

What do the screens show for `COc1cccc(COC(=O)C2CCN(S(=O)(=O)c3ccc(F)cc3)CC2)c1OC`?
D1 antag: -9; TRHR enhancer: -16; D1 agonist: 31*; TRHR agonist: 1; D1 potentiator: -6

How did O=[N+]([O-])c1ccc2nc(Cl)nc(-c3ccccc3)c2c1 do in these assays?
D1 antag: -34*; TRHR enhancer: -2; D1 agonist: 1; TRHR agonist: -1; D1 potentiator: -1

Results for Cc1ccc(S(=O)(=O)N(C)c2ccc(OCC(=O)Nc3nc(-c4ccccc4)cs3)cc2)cc1 ?
D1 antag: -37*; TRHR enhancer: -3; D1 agonist: 7; TRHR agonist: 0; D1 potentiator: -7

Results for CCC(Sc1nc(C)cc(=O)[nH]1)C(=O)Nc1nc2c(s1)CCCC2 (stereo not given) ?
D1 antag: 23; TRHR enhancer: 15; D1 agonist: 1; TRHR agonist: 1; D1 potentiator: 2

What do the screens show for `COc1ccc(C(=O)c2ccc(Cl)cc2)c2ccccc12`?
D1 antag: 7; TRHR enhancer: 7; D1 agonist: 5; TRHR agonist: 1; D1 potentiator: 10

Results for Cc1ccc(C(=O)c2oc3ccccc3c2NC(=O)c2cc(-c3ccccc3)on2)cc1 ?
D1 antag: 2; TRHR enhancer: 1; D1 agonist: 1; TRHR agonist: 1; D1 potentiator: 1

How did Cc1cccc(CCN2C(Nc3ccccc3)=NC[C@@H]2CC(C)C)c1 do in these assays?
D1 antag: -19; TRHR enhancer: -24; D1 agonist: 215*; TRHR agonist: 41*; D1 potentiator: 11

How did Cc1ccc(S(=O)(=O)NC(=O)NCCCN2CCOCC2)cc1 do in these assays?
D1 antag: -56*; TRHR enhancer: -2; D1 agonist: 2; TRHR agonist: 0; D1 potentiator: -10

Results for CCOC(=O)c1ccc(NS(=O)(=O)c2cc(-c3onc(C)c3C)ccc2C)cc1 ?
D1 antag: 6; TRHR enhancer: 7; D1 agonist: 0; TRHR agonist: 0; D1 potentiator: -1

What do the screens show for `Cc1cccc(NS(=O)(=O)c2cc3c4c(c2)CC(=O)N4CCC3)c1C`?
D1 antag: -11; TRHR enhancer: -6; D1 agonist: 1; TRHR agonist: 0; D1 potentiator: -1

How did O=C(O)c1ccccc1-c1nc(-c2ccccc2)c(-c2ccccc2)[nH]1 do in these assays?
D1 antag: 4; TRHR enhancer: 7; D1 agonist: -1; TRHR agonist: 0; D1 potentiator: -3

What do the screens show for `Cc1cc2c(s1)c1cnn(Cc3cccc(C(F)(F)F)c3F)c(=O)c1n2C`?
D1 antag: 6; TRHR enhancer: -3; D1 agonist: 0; TRHR agonist: 0; D1 potentiator: -4

How did O=C(C1=C[C@H](c2ccccc2)C[C@H](OCCCCO)O1)N1CCOCC1 do in these assays?
D1 antag: -40*; TRHR enhancer: -3; D1 agonist: 5; TRHR agonist: 0; D1 potentiator: -1

How did Cc1cc(OCCn2ccnc2)cc(C(C)C)c1 do in these assays?
D1 antag: -20; TRHR enhancer: -3; D1 agonist: 2; TRHR agonist: -1; D1 potentiator: 2

How did COc1ccc([C@]23Cc4cc(OC)c(OC)cc4C(O2)c2c(cc(C)oc2=O)O3)cc1 do in these assays?
D1 antag: -23; TRHR enhancer: -10; D1 agonist: 1; TRHR agonist: -1; D1 potentiator: -9

Results for COc1ccc(CN(C)CC2CCCN(CCc3ccc(F)cc3)C2)cc1OC (stereo not given) ?
D1 antag: -4; TRHR enhancer: -7; D1 agonist: 2; TRHR agonist: 0; D1 potentiator: -6

How did Cc1ccccc1CCN1CCCC(CN(C)CC(C)(C)C)C1 (stereo not given) do in these assays?
D1 antag: -54*; TRHR enhancer: -2; D1 agonist: -4; TRHR agonist: 0; D1 potentiator: -4

Results for O=C(O)c1cc(-c2ccccc2)nn1Cc1ccccc1 ?
D1 antag: 5; TRHR enhancer: 2; D1 agonist: -1; TRHR agonist: 0; D1 potentiator: 7

Results for COc1ccc(NC(=O)Cn2c(NCC(C)O)nc3ccccc32)cc1Cl (stereo not given) ?
D1 antag: -70*; TRHR enhancer: 3; D1 agonist: 1; TRHR agonist: 0; D1 potentiator: -10

Results for Cc1nn(-c2ccccc2)c(/N=C/c2ccc(O)cc2)c1-c1ccccc1 ?
D1 antag: -44*; TRHR enhancer: -8; D1 agonist: 1; TRHR agonist: 0; D1 potentiator: -8

What do the screens show for `CC(C)Oc1ccc(/C=C/C(=O)NCC2COc3ccccc3O2)cc1` (stereo not given)?
D1 antag: -91*; TRHR enhancer: -2; D1 agonist: 7; TRHR agonist: 0; D1 potentiator: -1

How did CC(=O)c1cccc(N(CC(=O)NC2CCCC2)C(=O)c2csnn2)c1 do in these assays?
D1 antag: -39*; TRHR enhancer: 2; D1 agonist: 10; TRHR agonist: 1

How did Cc1cc2c3ccccc3ncn2n1 do in these assays?
D1 antag: -39*; TRHR enhancer: 6; D1 agonist: 3; TRHR agonist: -1; D1 potentiator: 7

What do the screens show for `O=C(NNC(=S)NC(=O)c1ccc(Br)cc1)c1cccc([N+](=O)[O-])c1`?
D1 antag: -5; TRHR enhancer: -6; D1 agonist: 32*; TRHR agonist: 4; D1 potentiator: -1

What do the screens show for `O=C(CN1C(=O)NC2(CCCCCC2)C1=O)c1ccc(F)cc1`?
D1 antag: -49*; TRHR enhancer: -8; D1 agonist: -2; TRHR agonist: 0; D1 potentiator: -2

What do the screens show for `CS(=O)(=O)c1ncc(Cl)c(C(=O)N2CCN(c3cccc(Cl)c3)CC2)n1`?
D1 antag: -50*; TRHR enhancer: 14; D1 agonist: 14; TRHR agonist: -2; D1 potentiator: 1

How did Cc1cn(C)c(CC(=O)Nc2ccc(F)cc2Cl)c1C(=O)O do in these assays?
D1 antag: -7; TRHR enhancer: 2; D1 agonist: 0; TRHR agonist: 0; D1 potentiator: -2

What do the screens show for `CC(C)(C)OC(=O)Cc1nnc(-c2nc3ccccc3[nH]2)s1`?
D1 antag: 2; TRHR enhancer: 0; D1 agonist: 7; TRHR agonist: 1; D1 potentiator: 24
